Source: PubChem BioAssay (NCATS)
Activity calls are given as the source filed them. Calls follow the shape of the full dose curve.

experiment: qHTS drug screen for cell cycle checkpoint inhibitors in PARPi-resistant BRCA-mutant ovarian cancer cell lines. (AID 1963452); settings: PEO1/OlaR viability, CellTiter-Glo luminescence, 96 h; stronger effect = lower value
In short: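 PEO1, PEO4 and PEO1/OlaR ovarian cancer cells, 600 per well, exposed 96 h at 37C to a dilution series. Viability read by CellTiter-Glo luminescence, normalized to DMSO and empty wells; activity summarized as Z-AUC.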

Row | Structure (SMILES) | Z-AUC
1 | C=C1CC[C@@H]2[C@](C)(CO)[C@H](O)CC[C@@]2(C)[C@@H]1C/C=C1/C(=O)OC[C@H]1O | 0.643 (inactive)
2 | NCc1ccc(OCCCc2sc(-c3ccc4c(c3)/C(=N/Nc3nc5ccccc5s3)CCC4)nc2C(=O)O)cc1 | 1.02 (inactive)
3 | O=C(O)c1ccc(CCCc2ccc(OCCc3ccc(F)cc3)cc2)o1 | 0.294 (inactive)
4 | Cc1c(-c2ccnn2C)cc(C(=O)NCc2ccc(S(C)(=O)=O)cn2)c(=O)n1-c1cccc(C(F)(F)F)c1 | -0.519 (inactive)
5 | CC1(C)O[C@@H]2C[C@H]3[C@@H]4CCC5=CC(=O)C=C[C@]5(C)[C@H]4[C@@H](O)C[C@]3(C)[C@]2(C(=O)CO)O1 | 0.315 (inactive)
6 | CCCOc1ccn2c(C(C)=O)cc(-c3ccccc3S(C)(=O)=O)c2c1 | 2.02 (inactive)
7 | Nc1ccn([C@@H]2C(F)=C(CO)[C@@H](O)[C@H]2O)c(=O)n1 | 0.41 (inactive)
8 | CC(C)C(=O)OCC(=O)[C@@]12O[C@H](C3CCCCC3)O[C@@H]1C[C@H]1[C@@H]3CCC4=CC(=O)C=C[C@]4(C)[C@H]3[C@@H](O)C[C@@]12C | -0.223 (inactive)

same assay, conditions: PEO1/OlaR viability, CellTiter-Glo luminescence, 96 h; measured here: PEO1 parental Z-AUC; stronger effect = lower value

Row | Structure (SMILES) | Z-AUC
9 | CCCCC(=O)OCC(=O)[C@]1(O)Cc2c(O)c3c(c(O)c2[C@@H](O[C@H]2C[C@H](NC(=O)C(F)(F)F)[C@H](O)[C@H](C)O2)C1)C(=O)c1c(OC)cccc1C3=O | -2.19
10 | C=C1CC[C@@H]2[C@](C)(CO)[C@H](O)CC[C@@]2(C)[C@@H]1C/C=C1/C(=O)OC[C@H]1O | -0.159
11 | NCc1ccc(OCCCc2sc(-c3ccc4c(c3)/C(=N/Nc3nc5ccccc5s3)CCC4)nc2C(=O)O)cc1 | 1.09
12 | O=C(O)c1ccc(CCCc2ccc(OCCc3ccc(F)cc3)cc2)o1 | 0.863
13 | Cc1c(-c2ccnn2C)cc(C(=O)NCc2ccc(S(C)(=O)=O)cn2)c(=O)n1-c1cccc(C(F)(F)F)c1 | -0.353
14 | CC1(C)O[C@@H]2C[C@H]3[C@@H]4CCC5=CC(=O)C=C[C@]5(C)[C@H]4[C@@H](O)C[C@]3(C)[C@]2(C(=O)CO)O1 | 1.46
15 | CCCOc1ccn2c(C(C)=O)cc(-c3ccccc3S(C)(=O)=O)c2c1 | 1.76
16 | Nc1ccn([C@@H]2C(F)=C(CO)[C@@H](O)[C@H]2O)c(=O)n1 | -0.156
17 | CC(C)C(=O)OCC(=O)[C@@]12O[C@H](C3CCCCC3)O[C@@H]1C[C@H]1[C@@H]3CCC4=CC(=O)C=C[C@]4(C)[C@H]3[C@@H](O)C[C@@]12C | 0.238

same assay, conditions: PEO1/OlaR viability, CellTiter-Glo luminescence, 96 h; measured here: PEO4 Z-AUC; stronger effect = lower value

Row | Structure (SMILES) | Z-AUC
18 | CCCCC(=O)OCC(=O)[C@]1(O)Cc2c(O)c3c(c(O)c2[C@@H](O[C@H]2C[C@H](NC(=O)C(F)(F)F)[C@H](O)[C@H](C)O2)C1)C(=O)c1c(OC)cccc1C3=O | -1.93
19 | C=C1CC[C@@H]2[C@](C)(CO)[C@H](O)CC[C@@]2(C)[C@@H]1C/C=C1/C(=O)OC[C@H]1O | 0.023
20 | NCc1ccc(OCCCc2sc(-c3ccc4c(c3)/C(=N/Nc3nc5ccccc5s3)CCC4)nc2C(=O)O)cc1 | 0.501
21 | O=C(O)c1ccc(CCCc2ccc(OCCc3ccc(F)cc3)cc2)o1 | 0.926
22 | Cc1c(-c2ccnn2C)cc(C(=O)NCc2ccc(S(C)(=O)=O)cn2)c(=O)n1-c1cccc(C(F)(F)F)c1 | -0.364
23 | CC1(C)O[C@@H]2C[C@H]3[C@@H]4CCC5=CC(=O)C=C[C@]5(C)[C@H]4[C@@H](O)C[C@]3(C)[C@]2(C(=O)CO)O1 | 0.804
24 | CCCOc1ccn2c(C(C)=O)cc(-c3ccccc3S(C)(=O)=O)c2c1 | 1.78
25 | Nc1ccn([C@@H]2C(F)=C(CO)[C@@H](O)[C@H]2O)c(=O)n1 | -0.408
26 | CC(C)C(=O)OCC(=O)[C@@]12O[C@H](C3CCCCC3)O[C@@H]1C[C@H]1[C@@H]3CCC4=CC(=O)C=C[C@]4(C)[C@H]3[C@@H](O)C[C@@]12C | -0.69
